Growth inhibition data for 21 compounds are collected here from PubChem BioAssay (NCI).

A short description of assay [1]: NCI Yeast Anticancer Drug Screen. Data for the rad50 strain (AID 155).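 Also: 0% = growth of vehicle-only cultures of the same strain.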 As to conditions: S. cerevisiae rad50 strain growth inhibition; at 50.0 µM; hits give high values. In outline: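 DNA repair mutant yeast, compound exposure, growth read-out; inhibition is taken relative to vehicle.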
A short description of assay [2]: NCI Yeast Anticancer Drug Screen. Data for the mec2-1 strain (AID 157). As to conditions: S. cerevisiae mec2-1 strain, at 50.0 µM, hits give high values. In outline:
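Growth inhibition is read against vehicle-treated controls after compound exposure of the mec2-1 yeast strain, which is defective in DNA damage repair or cell cycle control.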

Assay [3] can be described thus: NCI Yeast Anticancer Drug Screen. Data for the sgs1 mgt1 strain (AID 161).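 Also: 0% = growth of cultures given vehicle only.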 The settings on record: S. cerevisiae sgs1 mgt1 strain, at 50.0 µM, hits give high values. An outline of the steps: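 Growth of a repair-deficient yeast mutant was monitored after compound treatment and expressed as inhibition relative to vehicle-treated cultures.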
Assay [4] in a line: NCI Yeast Anticancer Drug Screen. Data for the cln2 rad14 strain (AID 165).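 Also: 0% = growth equal to vehicle treated cultures.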 As to conditions: S. cerevisiae cln2 rad14 strain, at 50.0 µM, hits give high values. An outline of the steps:
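Growth inhibition, relative to vehicle-treated controls, is the read-out. The test organism is a yeast strain with defined genetic alterations, cln2 rad14.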

A short description of assay [5]: NCI Yeast Anticancer Drug Screen. Data for the bub3 strain (AID 167). As to conditions: S. cerevisiae bub3 mutant strain, at 50.0 µM, hits give high values. In outline: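 In this screen, a yeast mutant lacking normal mitotic checkpoint function is challenged with compound. Relative growth versus vehicle gives the inhibition value.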
A short description of assay [6]: NCI Yeast Anticancer Drug Screen. Data for the mlh1 rad18 strain (AID 175). The settings on record: S. cerevisiae mlh1 rad18 strain growth inhibition; at 50.0 µM; hits give high values. In outline: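 Cells of a genetically altered yeast strain, deficient in DNA damage repair, were treated with compound. Their growth was then compared with that of vehicle-treated cultures to give inhibition.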

This is part of a sample that, as a whole, favours compounds with a hit. Of some 79,000 tested, about 15% had one in any assay. Unmarked numbers belong to inactive results. The source made the active and inactive calls. Rule as the data show it: active = growth inhibition above about 70%; inactive = the rest.

`N[n+]1ccccc1`: the growth inhibition in assay [1] is -9.45%; in assay [2], -6.85%; in assay [3], -9.1%; in assay [4] it was -37.4%; in assay [5] it was -4.65%; in assay [6] it was -2.6%.
Turning to `CCOC(=O)N(c1ccccc1)c1ccccc1`, the growth inhibition in assay [1] is -11.3%; in assay [2], -18.8%; in assay [3], 18.7%; in assay [4], 5.65%; in assay [5] it was 5%; in assay [6] it was 15.2%.
`CN1C(c2ccccc2)=C(C#N)C(=O)CC(c2cccs2)N1C` (stereo unspecified): the growth inhibition in assay [1] was -8%; in assay [2] it was 7.45%; in assay [3], 33.6%; in assay [4], -1.5%; in assay [5], 8.15%; in assay [6] it was 8.25%.
For the compound `COC(=O)C1C2OC(C(Br)C2Br)C1C(=O)OC` (stereo unspecified), the growth inhibition was -12.1% in assay [1]; -9.5% in assay [2]; -1.15% in assay [3]; -1.95% in assay [4]; -1.65% in assay [5]; -10.2% in assay [6].
On to `CC(=O)NNC(=O)c1ccccc1CO`, for which the growth inhibition in assay [1] is -18.8%; in assay [2] it was -15%; in assay [3], -4.55%; in assay [4], 10.4%; in assay [5] it was -2%; in assay [6], 20.9%.
On to `COc1ccc(OC)c(N=Cc2ccc(C=Nc3cc(OC)ccc3OC)cc2)c1`, for which the growth inhibition in assay [1] is -8%; in assay [2] it was -12.3%; in assay [3], -10.6%; in assay [4] it was 4.7%; in assay [5] it was -9%; in assay [6], -5.8%.
For `CCC(C(=O)c1ccccc1)c1cccc2c1N(C(C)=O)CC2` (stereo unspecified), the growth inhibition in assay [1] was 0.05%; in assay [2], 6.9%; in assay [3] it was -7.5%; in assay [4], -5.6%; in assay [5] it was 11.2%; in assay [6], 20.1%.
Turning to `O=[N+]([O-])c1cc2c(cc1Cl)C1C(C3C2C2(Cl)C(Cl)=C(Cl)C3(Cl)C2(Cl)Cl)C2(Cl)C(Cl)=C(Cl)C1(Cl)C2(Cl)Cl` (stereo unspecified), the growth inhibition in assay [1] is 24.4%; in assay [2], 9.6%; in assay [3] it was 30.2%; in assay [4], 24.2%; in assay [5] it was 20.6%; in assay [6], 18%.
Turning to `CCCCCCCCCCCCNC`, the growth inhibition in assay [1] was 38.2%; in assay [2], 30.4%; in assay [3], 61.9%; in assay [4], 30.6%; in assay [5], 62.6%; in assay [6], 44.9%.
With `C=C1C(=O)[C@@]23CC[C@@H]4[C@@]5(C)CCC[C@@]4(OC5=O)[C@@]2(C)CC[C@@H]1C3`, the growth inhibition in assay [1] was 92.1% (active); in assay [2] it was 93.7% (active); in assay [3], 93.8% (active); in assay [4], 89.3% (active); in assay [5], 93.3% (active); in assay [6], 92.3% (active).
For the compound `CC(C)(C)OC(=O)NCCCCC(NC(=O)OC(C)(C)C)C(=O)O` (stereo unspecified), the growth inhibition is 3.65% in assay [1]; 8.55% in assay [2]; 9.7% in assay [3]; 2.8% in assay [4]; 5.95% in assay [5]; -8.65% in assay [6].
As to `O=C(NC(=S)Nc1cc(C(F)(F)F)ccc1Cl)c1ccccc1F`, the growth inhibition in assay [1] is -1.25%; in assay [2], -1.2%; in assay [3] it was 0.35%; in assay [4], -6.85%; in assay [5] it was -1.35%; in assay [6] it was 4.95%.
`COC(=O)c1ccc([N+](=O)[O-])cc1C(=O)OC`: the growth inhibition in assay [1] is 4.85%; in assay [2], -16.7%; in assay [3], -42.1%; in assay [4], -12.3%; in assay [5] it was -52.8%; in assay [6], -3.2%.
For `Nc1cc(Cl)ccc1S(=O)(=O)O`, the growth inhibition in assay [1] was -7.1%; in assay [2], -1.8%; in assay [3], 2.1%; in assay [4] it was -48.8%; in assay [5], -15.1%; in assay [6], -4.4%.
Regarding `Cc1cc(C(N)=O)c(C(N)=O)c(Cl)n1`, the growth inhibition in assay [1] is 2.35%; in assay [2], -7.35%; in assay [3], -3.2%; in assay [4] it was -0.2%; in assay [5] it was 9.05%; in assay [6] it was -10.7%.
For `c1ccc(CC2NCCc3c2[nH]c2ccccc32)cc1` (stereo unspecified), the growth inhibition is -14.2% in assay [1]; 2.9% in assay [2]; -5.05% in assay [3]; -6.2% in assay [4]; -11.9% in assay [5]; 1.5% in assay [6].
On to `O=C1Nc2ccccc2/C1=N/N1C(=O)CSC1=S`, for which the growth inhibition is 28.6% in assay [1]; 15% in assay [2]; 32.5% in assay [3]; 7.2% in assay [4]; 15.6% in assay [5]; 29.1% in assay [6].
`NC(CCOCCP(=O)(O)CCOCCC(N)C(=O)O)C(=O)O` (stereo unspecified): the growth inhibition was -42% in assay [1]; -20.8% in assay [2]; -27.1% in assay [3]; -4.5% in assay [4]; -8.95% in assay [5]; -8.75% in assay [6].
As for `C=C1CCC2(C)CCC3(C)C(CCC4C5(C)CCC(OC(C)=O)C(C)(C)C5CCC43C)C2C1C` (stereo unspecified), the growth inhibition in assay [1] is -4.05%; in assay [2], -5.9%; in assay [3], 4.6%; in assay [4] it was 1.45%; in assay [5], -5.15%; in assay [6], 26.6%.
Turning to `S=C(Cc1cccc2ccccc12)N1CCN(c2ccc(Cl)cc2)CC1`, the growth inhibition was -17% in assay [1]; -2.3% in assay [2]; -16% in assay [3]; -7.9% in assay [4]; -9.95% in assay [5]; -0.55% in assay [6].
Consider `COc1cc(C)c2cc(C)cc(C)c2n1`, for which the growth inhibition was 3.4% in assay [1]; 6.05% in assay [2]; 1.65% in assay [3]; -17.9% in assay [4]; 3.9% in assay [5]; 7.85% in assay [6].
